Each structure is given as a SMILES string. Several values for one entry are separate records, joined by “and”; a condition that tells them apart may be missing. Identical values can stand only once. Records with an inconclusive call do not appear. The source holds several records for some structures; these can differ, active in one and inactive in another. Activity calls are given as the source filed them. Unless noted, the call rests on the fitted dose curve; in most records, active means well fitted curve in the direction sought with a large enough effect in the repeat runs; inconclusive means weak or mixed curves; inactive means no such curve, though single readings can be large; an effect the other way counts as inactive or inconclusive.

The nature of experiment [1]: qHTS assay to identify small molecule agonists of the sonic hedgehog signaling (Shh) pathway (AID 1259368; calls by dose curve;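 further: NIH/3T3-derived 3T3Gli1-Luc cells carrying a stable Gli1-driven firefly luciferase reporter; series mostly up to about 92 µM; nearly all actives have a fitted effect of over 15% in size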). An outline of the steps: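 Stable NIH/3T3 Gli1-Luc reporter clone; 24 hr cpd exposure after a 4 hr settling period; luminescence endpoint.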
Experiment [2] is described as follows: qHTS assay to identify small molecule antagonists of the sonic hedgehog signaling (Shh) pathway (AID 1259369; calls by dose curve; further: nearly all actives have a fitted effect of over 45% in size; further: potency means the concentration at half of the fitted maximal effect). An outline of the steps: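 Gli1 transcriptional reporter (firefly Luc) in NIH/3T3 background, conditioned-medium activated. 24hr exposure, luminescence endpoint.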
A general note: In qHTS, concentration-response curves come from the screen itself.

Experiment [3] concerns the target Estrogen receptor beta (Homo sapiens) (UniProt Q92731). The experiment can be described thus: qHTS assay to identify small molecule agonists of the estrogen receptor beta (ER-beta) signaling pathway (AID 1259377; active means well fitted activation curve with a large enough effect in the signal ratio in the repeat runs, not every such curve was filed as active; the % refers to the signal ratio). An outline of the steps: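 Beta-lactamase reporter readout: fluorescence of LiveBLAzer B/G FRET substrate after 2 h at room temperature, following 16 h compound treatment of ER-beta-UAS-bla HEK293T cells at 37C in 2% charcoal-stripped FBS medium.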

Experiment [4] shares this target. The experiment can be described thus: qHTS assay to identify small molecule antagonists of the estrogen receptor beta (ER-beta) signaling pathway (AID 1259378; active means well fitted inhibition curve with a large enough effect in the signal ratio in the repeat runs, not every such curve was filed as active; the % refers to the signal ratio; further: potency means the concentration at half of the fitted maximal effect). An outline of the steps: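 ER-beta-UAS-bla HEK293T cells in 2% charcoal-stripped FBS medium treated with compound plus 1nM final 17-beta-estradiol for 16 hr at 37C. Beta-lactamase reporter read by FRET substrate fluorescence after 2 hours at room temperature.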

Experiment [5] can be described thus: qHTS assay to identify small molecule agonists of the androgen receptor (AR) signaling pathway in the presence of an antagonist - cell viability counter screen (AID 1259379). Further: nearly all actives have a fitted effect of over 25% in size. Further: potency means the concentration at half of the fitted maximal effect. An outline of the steps: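 Counter screen for cell viability run in parallel with the AR agonist-mode luciferase assay. MDA-kb2 cells were co-treated with nilutamide (3.0uM final) and compounds, then incubated 16 hr at 37C, and CellTiter-Fluor fluorescence was measured.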

Experiment [6] is described as follows: qHTS assay to identify small molecule agonists of the estrogen receptor beta (ER-beta) signaling pathway - cell viability counter screen (AID 1259380). Further: nearly all actives have a fitted effect of over 30% in size. Further: potency means the concentration at half of the fitted maximal effect. In a few lines: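 In this qHTS counter screen, HEK293T cells carrying an ER-beta/UAS beta-lactamase reporter, grown in 2% charcoal-stripped FBS, received compound for 16 hr; ATP-based CellTiter-Glo luminescence was then read after 30 min at room temperature.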

A short description of experiment [7]: qHTS assay to identify small molecule antagonists of the estrogen receptor beta (ER-beta) signaling pathway - cell viability counter screen (AID 1259382). Further: nearly all actives have a fitted effect of over 55% in size. Further: potency means the concentration at half of the fitted maximal effect. In a few lines: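 HEK293T ER-beta-UAS-bla, 2% charcoal-stripped FBS; compounds + 1nM E2 16 hr 37C; CellTiter-Glo luminescence, 30 min RT.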
Experiment [8] is described as follows: qHTS assay to identify small molecule agonists or antagonists of the thyroid stimulating hormone receptor (TSHR) signaling pathway - wild type cell line counter screen (AID 1259384; calls by dose curve). In a few lines: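 Wild-type Hek293 cells, 800/well, 18 h at 37C, then compound with Ro20-1724 for 30 min RT. cAMP by HTRF (cAMP-d2/anti-cAMP cryptate), 1 h RT, fluorescence read. 15 concentrations, triplicates.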

Experiment [9] deals with Thyrotropin receptor (Homo sapiens) (UniProt P16473). Nature of the experiment: qHTS assay to identify small molecule antagonists of the thyroid stimulating hormone receptor (TSHR) signaling pathway (AID 1259385; calls by dose curve; further: nearly all actives have a fitted effect of over 20% in size; further: potency means the concentration at half of the fitted maximal effect). In a few lines: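 TSHR-HEK293 cells (800/well) plated 18 h, then compounds with Ro20-1724 and TSH at 1.5 ng/mL final, 30 min at room temperature. cAMP quantified by HTRF (cAMP-d2/anti-cAMP-cryptate, 1 h); 15 concentrations in triplicate.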
Thyrotropin receptor (Homo sapiens), sequence (P16473 whole entry, looked up): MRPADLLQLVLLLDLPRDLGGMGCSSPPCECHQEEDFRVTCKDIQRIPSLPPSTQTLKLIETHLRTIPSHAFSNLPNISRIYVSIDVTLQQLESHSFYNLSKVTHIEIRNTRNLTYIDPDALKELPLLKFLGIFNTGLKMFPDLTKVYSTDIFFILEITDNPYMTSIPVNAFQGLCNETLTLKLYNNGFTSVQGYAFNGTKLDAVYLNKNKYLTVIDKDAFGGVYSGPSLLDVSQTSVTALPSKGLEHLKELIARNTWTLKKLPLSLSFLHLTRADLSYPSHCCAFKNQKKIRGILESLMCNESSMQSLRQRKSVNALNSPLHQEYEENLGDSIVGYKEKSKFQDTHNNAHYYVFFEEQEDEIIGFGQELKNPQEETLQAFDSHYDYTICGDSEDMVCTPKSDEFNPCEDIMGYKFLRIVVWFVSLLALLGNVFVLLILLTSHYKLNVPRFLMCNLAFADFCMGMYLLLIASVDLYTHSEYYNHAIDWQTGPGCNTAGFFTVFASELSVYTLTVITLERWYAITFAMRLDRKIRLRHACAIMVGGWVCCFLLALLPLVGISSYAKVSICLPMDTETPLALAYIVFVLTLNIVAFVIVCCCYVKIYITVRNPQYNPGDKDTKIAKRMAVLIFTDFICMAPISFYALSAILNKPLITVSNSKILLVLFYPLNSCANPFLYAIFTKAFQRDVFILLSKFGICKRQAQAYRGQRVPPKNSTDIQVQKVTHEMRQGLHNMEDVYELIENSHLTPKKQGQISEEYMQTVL

The nature of experiment [10]: qHTS assay to identify small molecule agonists of the estrogen receptor alpha (ER-alpha) signaling pathway in the presence of an antagonist - cell viability counter screen (AID 1259386).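 Further: series mostly up to about 92 µM; cells exposed to compounds for 22 h at 37 °C before the viability read; nearly all actives have a fitted effect of over 30% in size.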 An outline of the steps:
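Steps: 5-day stripped-FBS culture; seed and incubate 24hr; add ICI-182,780 (10.0nM final); pin 15-point compound titration; incubate 22hr at 37C; add CellTiter-Fluor at 21hr; read fluorescence.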

Experiment [11] has as its target Progesterone receptor (Homo sapiens) (UniProt P06401). Nature of the experiment: qHTS assay to identify small molecule agonists of the progesterone receptor (PR) signaling pathway (AID 1346784; calls by dose curve; further: nearly all actives have a fitted effect of over 30% in size). In a few lines:
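HEK 293T PR-UAS-bla reporter cells, 2% charcoal-stripped FBS; 6 hr settle at 37C/5% CO2, compound (DMSO) 16 hr, LiveBLAzer B/G FRET substrate 2 hr RT, fluorescence intensity read.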

The target is the same in experiment [12]. Nature of the experiment: qHTS assay to identify small molecule antagonists of the progesterone receptor (PR) signaling pathway (AID 1346795; active means well fitted inhibition curve with a large enough effect in the signal ratio in the repeat runs, not every such curve was filed as active; the % refers to the signal ratio; further: potency means the concentration at half of the fitted maximal effect). In a few lines: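 Beta-lactamase reporter, HEK293T PR-UAS-bla line; 2% charcoal-stripped FBS; 6 hr pre-incubation, 37C/5% CO2. Compound + R5020 1 nM final, 16 hr. LiveBLAzer B/G FRET substrate, 2 hr RT; fluorescence intensity read.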

Experiment [13] in a line: qHTS assay to identify small molecule antagonists of the progesterone receptor (PR) signaling pathway - cell viability counter screen (AID 1346798). Further: nearly all actives have a fitted effect of over 50% in size. Further: potency means the concentration at half of the fitted maximal effect. An outline of the steps:
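Luminescence readout (CellTiter-Glo, 30 min, RT) of viability in PR-UAS-bla HEK293T cells exposed to compound and R5020 agonist for 16 hr at 37C, 5% CO2; run in the same wells as the beta-lactamase reporter read.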

Experiment [14] is described as follows: qHTS assay to identify small molecule agonists of the progesterone receptor (PR) signaling pathway - cell viability counter screen (AID 1346799; calls by dose curve; further: nearly all actives have a fitted effect of over 45% in size; further: potency means the concentration at half of the fitted maximal effect). In a few lines:
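HEK293T PR-UAS-bla, 3,000 cells/well, 2% charcoal-stripped FBS; 6 h settle, compound 16 h at 37C/5% CO2; LiveBLAzer 2 h RT, then CellTiter-Glo 30 min RT, luminescence read.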

Experiment [15] is described as follows: qHTS assay to identify small molecule antagonists of the TGF-beta/Smad signaling pathway - cell viability counter screen (AID 1346824). Further: nearly all actives have a fitted effect of over 50% in size. In a few lines: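 SBE-bla HEK 293T cells, incubated overnight, then compound plus 0.25 ng/mL TGF-beta1 (stock added) for 5 hr at 37 C. Viability was read in the same wells by CellTiter-Glo luminescence after 30 min at room temperature.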

A short description of experiment [16]: qHTS assay to identify small molecule agonists of the TGF-beta/Smad signaling pathway - cell viability counter screen (AID 1346829). Further: top concentration of the series differs between compounds; nearly all actives have a fitted effect of over 45% in size. An outline of the steps: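 Same-well cytotoxicity: CellTiter-Glo added after the 2 hr room-temperature beta-lactamase substrate step, luminescence measured 30 min later; cells had 5 hr of compound at 37 C.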
Experiment [17] in a line: qHTS assay to identify small molecule agonists of the TGF-beta/Smad signaling pathway (AID 1346859; active means well fitted activation curve with a large enough effect in the signal ratio in the repeat runs, not every such curve was filed as active; the % refers to the signal ratio; further: series mostly up to about 77 µM). An outline of the steps:
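Read-out: fluorescence at 460 and 530 nm (405 nm excitation) after a 2 hr room-temperature incubation with beta-lactamase FRET substrate. SBE-bla HEK 293T cells had been treated with test compounds for 5 hr at 37 C.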

Experiment [18] addresses Thyrotropin-releasing hormone receptor (Homo sapiens) (UniProt P34981). Nature of the experiment: qHTS assay to identify small molecule antagonists of the thyrotropin-releasing hormone receptor (TRHR) signaling pathway (AID 1346877; active means well fitted inhibition curve with a large enough effect in the repeat runs, not every such curve was filed as active; further: series mostly up to about 51 µM). An outline of the steps:
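Human TRHR in HEK293 cells; inhibition of the intracellular calcium rise triggered by 1 nM TRH was followed by fluorescence over 3 min. Compounds were run at 15 concentrations, three replicates each.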

Experiment [19] has as its target Estrogen receptor (Homo sapiens) (UniProt P03372). The experiment can be described thus: qHTS assay to identify small molecule agonists of the estrogen receptor alpha (ER-alpha) signaling pathway in the presence of an antagonist (AID 1259383; calls by dose curve; further: top concentration of the series differs between compounds; nearly all actives have a fitted effect of over 15% in size). An outline of the steps: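 ER-alpha agonism measured under antagonist challenge: 10.0nM ICI-182,780 (final) plus compound, 15 concentrations, 22hr, VM7Luc4E2 ERE-luciferase cells. Read by luminescence.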

Estrogen receptor beta (Homo sapiens), sequence (Q92731 whole entry, looked up): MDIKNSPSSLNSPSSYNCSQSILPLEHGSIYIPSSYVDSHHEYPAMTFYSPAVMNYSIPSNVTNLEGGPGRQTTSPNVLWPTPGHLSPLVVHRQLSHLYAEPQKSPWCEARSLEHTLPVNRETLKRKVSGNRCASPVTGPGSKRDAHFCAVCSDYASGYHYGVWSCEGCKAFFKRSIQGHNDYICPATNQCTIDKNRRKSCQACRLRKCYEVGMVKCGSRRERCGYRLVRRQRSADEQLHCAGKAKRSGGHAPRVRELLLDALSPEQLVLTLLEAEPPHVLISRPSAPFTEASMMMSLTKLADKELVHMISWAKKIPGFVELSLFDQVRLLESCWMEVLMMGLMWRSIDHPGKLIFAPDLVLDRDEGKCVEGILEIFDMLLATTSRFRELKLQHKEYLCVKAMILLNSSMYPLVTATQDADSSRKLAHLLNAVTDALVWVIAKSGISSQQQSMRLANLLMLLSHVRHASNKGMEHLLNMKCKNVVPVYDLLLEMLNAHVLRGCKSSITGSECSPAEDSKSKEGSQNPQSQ
Estrogen receptor (Homo sapiens), sequence (P03372 whole entry, looked up): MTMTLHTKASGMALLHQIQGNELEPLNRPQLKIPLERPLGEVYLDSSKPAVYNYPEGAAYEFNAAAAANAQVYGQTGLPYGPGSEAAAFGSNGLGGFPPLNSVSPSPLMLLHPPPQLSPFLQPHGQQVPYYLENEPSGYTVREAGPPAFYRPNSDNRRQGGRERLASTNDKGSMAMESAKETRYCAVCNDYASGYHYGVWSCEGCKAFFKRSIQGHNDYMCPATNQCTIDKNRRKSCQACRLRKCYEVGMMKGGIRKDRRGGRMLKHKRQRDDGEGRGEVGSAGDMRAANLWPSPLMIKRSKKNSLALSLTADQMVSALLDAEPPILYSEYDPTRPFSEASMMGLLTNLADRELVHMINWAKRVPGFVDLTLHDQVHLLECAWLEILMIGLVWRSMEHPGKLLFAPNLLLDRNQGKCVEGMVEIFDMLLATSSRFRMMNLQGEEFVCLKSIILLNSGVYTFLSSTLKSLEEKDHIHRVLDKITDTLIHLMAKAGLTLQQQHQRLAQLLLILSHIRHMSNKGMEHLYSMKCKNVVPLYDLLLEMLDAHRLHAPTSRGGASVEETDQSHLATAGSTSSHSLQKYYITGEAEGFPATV
Thyrotropin-releasing hormone receptor (Homo sapiens), sequence (P34981 whole entry, looked up): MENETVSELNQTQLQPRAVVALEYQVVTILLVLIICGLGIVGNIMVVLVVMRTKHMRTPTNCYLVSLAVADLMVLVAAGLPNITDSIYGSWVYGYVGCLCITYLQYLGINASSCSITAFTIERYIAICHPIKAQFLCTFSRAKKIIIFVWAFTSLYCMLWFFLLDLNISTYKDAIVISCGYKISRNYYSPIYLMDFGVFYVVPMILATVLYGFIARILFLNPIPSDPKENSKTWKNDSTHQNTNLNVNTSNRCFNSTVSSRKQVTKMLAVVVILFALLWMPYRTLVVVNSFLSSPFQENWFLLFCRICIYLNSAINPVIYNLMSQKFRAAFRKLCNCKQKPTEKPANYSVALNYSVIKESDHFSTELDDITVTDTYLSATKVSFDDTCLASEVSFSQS
Progesterone receptor (Homo sapiens), sequence (P06401 whole entry, looked up): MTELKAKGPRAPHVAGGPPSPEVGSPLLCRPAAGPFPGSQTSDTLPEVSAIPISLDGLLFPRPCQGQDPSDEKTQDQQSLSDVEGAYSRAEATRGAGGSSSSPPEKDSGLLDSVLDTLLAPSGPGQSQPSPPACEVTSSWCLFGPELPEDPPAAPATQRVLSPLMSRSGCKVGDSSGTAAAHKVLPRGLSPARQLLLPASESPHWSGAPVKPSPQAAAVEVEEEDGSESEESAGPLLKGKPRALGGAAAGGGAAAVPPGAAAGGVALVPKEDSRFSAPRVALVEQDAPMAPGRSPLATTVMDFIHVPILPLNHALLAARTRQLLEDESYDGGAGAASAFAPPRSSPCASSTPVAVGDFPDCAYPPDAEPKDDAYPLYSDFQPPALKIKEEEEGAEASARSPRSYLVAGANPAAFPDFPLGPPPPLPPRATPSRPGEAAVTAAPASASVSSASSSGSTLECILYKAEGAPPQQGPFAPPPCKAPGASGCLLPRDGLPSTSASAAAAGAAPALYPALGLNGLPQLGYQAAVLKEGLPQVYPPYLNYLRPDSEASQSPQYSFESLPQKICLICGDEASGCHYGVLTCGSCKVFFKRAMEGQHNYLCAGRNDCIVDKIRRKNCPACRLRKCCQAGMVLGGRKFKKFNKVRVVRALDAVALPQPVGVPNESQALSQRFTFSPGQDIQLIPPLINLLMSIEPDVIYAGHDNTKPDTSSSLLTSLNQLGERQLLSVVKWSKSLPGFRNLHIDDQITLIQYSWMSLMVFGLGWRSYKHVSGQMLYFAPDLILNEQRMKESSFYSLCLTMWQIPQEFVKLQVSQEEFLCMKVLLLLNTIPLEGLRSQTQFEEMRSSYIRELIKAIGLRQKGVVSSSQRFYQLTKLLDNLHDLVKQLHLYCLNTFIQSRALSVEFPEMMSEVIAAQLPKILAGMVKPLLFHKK

For `CCCCC(CC)COP(=O)(OCC(CC)CCCC)OCC(CC)CCCC` (configuration not stated), the Potency result in experiment [1], in [2], in [3], in experiment [4], in experiment [5] and in [6] was “inactive” in each case. Moreover, the Potency entry in experiment [7], in experiment [9], in experiment [10], in [11], in experiment [12] and in experiment [13] was “inactive” in each case. Moreover, the Potency result in [14], in experiment [15], in [16] and in experiment [18] was “inactive” each time. Also, the call in experiment [8] and in [17] was inactive.
`CCC(C)c1ccccc1O` (configuration not stated): the Potency entry in experiment [1], in [2], in [3], in experiment [4], in experiment [5] and in experiment [6] was “inactive” in each case. The Potency entry in experiment [7], in experiment [9], in experiment [10], in experiment [11], in [12] and in experiment [15] was “inactive” each time. Besides, the Potency result in [16] and in [18] was “inactive” each time. Besides, the molecule was called inactive in [8] and in experiment [17].
As to `CC(C)=CCCC(C)CCO` (configuration not stated), the Potency entry in [1], in [2], in [3], in experiment [4], in experiment [5] and in experiment [6] was “inactive” throughout. Also, the Potency entry in experiment [7], in experiment [19], in [9], in [10], in experiment [11] and in experiment [12] was “inactive” in each case. For the same molecule, the Potency entry in experiment [13], in [14], in [15], in experiment [16] and in [18] was “inactive” throughout. Also, the molecule was called inactive in [8] and in experiment [17].
As for `CCCCC/C=C/C=C/C=O`, the Potency result in experiment [1], in experiment [3], in experiment [4], in experiment [9], in experiment [10] and in experiment [11] was “inactive” each time. Also, the Potency result in [12], in [14], in [15], in experiment [16] and in experiment [18] was “inactive” throughout. Also, the Potency entry was “inactive and 34.4 µM (active)” in [2]; 68 µM (active) and inactive in experiment [5]. The molecule was classed as inactive in [8] and in [17].
Take `Clc1nc(Cl)c(Cl)c(Cl)c1Cl`: the Potency result in [1], in experiment [2], in experiment [3], in experiment [4], in experiment [6] and in experiment [9] was “inactive” throughout. Also, the Potency result in [10], in experiment [11], in experiment [12], in [13], in [14] and in [15] was “inactive” throughout. For the same molecule, in [16], the Potency entry was “inactive”. Further, the Potency in experiment [5] was 61.4 µM (active). The call in experiment [8] and in [17] was inactive.
For `CCCCc1oc2ccccc2c1C(=O)c1cc(I)c(OCCN(CC)CC)c(I)c1`, the Potency result in experiment [1], in experiment [3], in [19], in experiment [9], in experiment [10] and in experiment [11] was “inactive” each time. Further, the Potency entry in experiment [15] and in [18] was “inactive” each time. In addition, the Potency is 43.6 µM (active) and inactive in experiment [2]; 21.9 µM (active) and 26.6 µM (active) in experiment [4]; 43.6 µM (active) and 33.5 µM (active) in experiment [5]; 19.5 µM (active) and 29.8 µM (active) in experiment [6]; 24.5 µM (active) and 11.9 µM (active) in experiment [13]; 19.5 µM (active) and 13.3 µM (active) in experiment [14]. Moreover, the outcome in experiment [8] and in experiment [17] was inactive.
With `CN(C)CCC=C1c2ccccc2CCc2ccccc21`, the Potency entry in experiment [1], in experiment [3], in experiment [5], in experiment [10], in experiment [11] and in experiment [15] was “inactive” throughout. The Potency entry in [16] and in experiment [18] was “inactive” throughout. Moreover, the Potency is 2.73 µM (active) and 9.69 µM (active) and 7.5 µM (active) in experiment [2]; 68.6 µM (active) in experiment [4]; 30.6 µM (active) and 26.6 µM (active) in experiment [6]; 15.4 µM (active) and 13.7 µM (active) and 26.6 µM (active) in experiment [7]; 68.6 µM (active) and 26.6 µM (active) in experiment [9]; 54.5 µM (active) in experiment [12]. Moreover, in experiment [13], the Potency was 61.1 µM (active) and 30.6 µM (active) and 16.8 µM (active). Besides, the molecule was classed as inactive in [8] and in [17].
